Hit rate of the full screen: of about 140,000 compounds, about 4,300 (3.1%) were called active. Inconclusive results (about 21%) are left out. Many of the other results were omitted from the sample, so actives are more common in it than they were. Unmarked numbers belong to inactive results.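 How the source made its calls: active means readout at or below -70, meaning at least 70% loss of cells showing the perinucleolar compartment, a nuclear body marking cancer cells; inconclusive means readout between -30 and a set limit; inactive means the rest.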

A short description of the experiment: High Content Assay for Compounds that inhibit the Assembly of the Perinucleolar Compartment.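 Further: plate controls were DMSO wells for no effect and camptothecin positive control wells for full effect.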 As to conditions: PC3M PTB-GFP, PNC prevalence imaging, 16 h; at 10 µM; hits give low values. In short, it runs like this: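 Compounds are pinned in duplicate onto adhered PC3M cells stably expressing GFP-tagged PTB and incubated 16 h at 37 C. Cells are then fixed, nuclei stained with Hoechst, and PNC-positive cells counted.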
As to `Cc1cc(C)cc(NC(=S)NCCCN2CCOCC2)c1`, the activity change (PNC), negative = inhibition is 26.5%. In the case of `Cc1ccc(C(=O)OCc2nc(N)nc(Nc3ccccc3C)n2)cc1` it was -25%; in that of `O=C(Nc1c2c(nc3ccccc13)CCCC2)c1ccccc1Br`, -109% (active). As for `COc1ccccc1Oc1ccc(N/C=C2/CCCC2=O)cc1`, the figure is 39.1%. Take `O=C(c1ccccc1-c1ccccc1)N1CCOCC1`: the activity change (PNC), negative = inhibition was -12%. In the case of `CCn1c(C(C)NC(=O)c2ccc(C)cc2)n[nH]c1=S` (centres undefined) it was 8.92%; in that of `CC(C)Nc1nc(N(c2ccccc2)c2ccccc2)nc(-n2ccnc2)n1`, -4.69%; in that of `C=CCn1c(SCC(=O)NC23CC4CC(CC(C4)C2)C3)nc(O)cc1=O`, -100% (active). As for `O=c1c2c(ncn1Cc1ccccc1)nc1n2CCC1`, the figure is -8.18%; as for `COC(=O)Cc1csc(/N=C/c2c(O)n(-c3cccc(C(F)(F)F)c3)c(=O)c3ccccc23)n1`, -11.4%; as for `O=C(COc1ccc(Cl)cc1)NCCSc1ccccc1`, 8.59%. As for `O=C(NCCCn1ccnc1)Nc1ccc(Cl)cc1Cl`, the figure is -114% (active). In the case of `CN(C)c1ccc(/C=N/N(Cc2ccccc2)c2ccccc2)cc1`, the activity change (PNC), negative = inhibition was -6.4%. In the case of `O=C(c1ccc2c(c1)OCO2)N1CCN(C(=O)c2ccco2)CC1` it was 54.5%. In the case of `Cc1nn(Cc2ccccc2)c(C)c1C(=O)NCCN1C(=O)S/C(=C\c2ccc(F)cc2)C1=O`, the activity change (PNC), negative = inhibition is 37%. As for `Nc1ccc(C(=O)OCC(=O)NC2CCCc3ccccc32)cc1[N+](=O)[O-]` (centres undefined), the figure is -26.5%.

Consider `COc1ccccc1N1CCN(C(=O)C(=O)N/N=C/c2ccccc2F)CC1`, for which the activity change (PNC), negative = inhibition was -114% (active). In the case of `CCOC(=O)CSc1nnc(NC(=O)c2cccc(S(=O)(=O)N3CCCCC3)c2)s1`, the activity change (PNC), negative = inhibition was 19.2%. In the case of `CO/N=C/c1ccc(N2CCN(C(=O)c3cccc(Cl)c3)CC2)c([N+](=O)[O-])c1` it was 77.9%; in that of `O=C(NC1=NCCS1)[C@H](Cc1ccccc1)N1C(=O)c2ccccc2C1=O`, 5.11%; in that of `O=C(CCc1nc2ccccc2c(=O)[nH]1)OCC(=O)c1cccc(Cl)c1`, 9.28%. Turning to `COc1ccc(C(=O)Nc2ccc(CN3CCOCC3)cc2)cc1`, the activity change (PNC), negative = inhibition is -12.7%. In the case of `CCN(CC)CCn1c(/N=C/c2cc(Br)ccc2O)nc2ccccc21`, the activity change (PNC), negative = inhibition was 21.6%. As for `CC1CCN(C(=O)c2ccc(S(=O)(=O)Cc3cc(F)ccc3F)c([N+](=O)[O-])c2)CC1`, the figure is 25.9%.

Values taken from PubChem BioAssay AID2417 (National Center for Advancing Translational Sciences (NCATS), 2010).
